PubChem BioAssay (NCATS)
Records with an inconclusive call do not appear. A number with no mark means an inactive call. Calls follow the shape of the dose curve; as a rule, active = well fitted inhibition curve with a large enough effect; inconclusive = small, poorly fitted or top-dose-only effect; inactive = flat fitted curve, though single readings scatter.
% is scaled to controls: 0 for no effect and ±100 for the full control effect.

The compounds below were run against Calcium and integrin-binding protein 1 (Homo sapiens) (UniProt Q99828) (assay: Primary qHTS for Identification of Calcium Integrin Binding Protein 1 (CIB1) Competitor (AID 1508620;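 also: GST tagged CIB1 binding a fluorescein labelled alphaIIb integrin peptide tracer; top concentration of the series differs between compounds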)). Conditions: CIB1-GST / FITC-alphaIIb peptide fluorescence polarization; series mostly up to 114 µM; activity change, negative = inhibition: at the top concentration.
Chain of Calcium and integrin-binding protein 1 (Homo sapiens) (Q99828 whole entry, looked up): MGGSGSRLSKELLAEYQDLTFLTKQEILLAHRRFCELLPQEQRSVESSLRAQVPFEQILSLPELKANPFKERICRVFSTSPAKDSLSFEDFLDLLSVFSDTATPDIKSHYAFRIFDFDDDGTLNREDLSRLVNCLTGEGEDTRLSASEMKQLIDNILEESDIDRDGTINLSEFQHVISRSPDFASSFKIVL
Procedure, shortened: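 CIB1-GST (1 uM final) and compound incubated 15 min at room temperature before adding FITC-alphaIIb peptide tracer (100 nM final). Competition for binding read by fluorescence polarization (ex 480, em 540) after another 15 min at room temperature.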
In the case of `Cc1ccc(NC(=O)c2ccc3c(c2)CCC(=O)N3)cc1C`, the “activity change, negative = inhibition” value is reported as -0.11%. For `CC(C)(C)OC(=O)Nc1ncnc2c1C(c1ccccc1)c1c(ccc3ccccc13)O2` (centres undefined), the “activity change, negative = inhibition” value was 4.97%. `N#Cc1ccc(CNc2nc(-c3ccccc3C(F)(F)F)nc3ccccc23)cc1` was tested, and the “activity change, negative = inhibition” value was 5.03%. `COc1ccccc1C(=O)OCC#CCSc1nnc(-c2cccc3ccccc23)o1` was tested, and the “activity change, negative = inhibition” value was 5.37%. `C#CCOc1ccc(-c2no[n+]([O-])c2C#N)cc1` was tested, and the “activity change, negative = inhibition” value was -6%. In the case of `O=[S+]([O-])(c1ccc2c(c1)OCCO2)N1CCN([S+](=O)([O-])c2ccc(F)cc2Cl)CC1`, the “activity change, negative = inhibition” value is reported as 0.718%. `N#CN1CCC(NS(=O)(=O)c2cccc(C(F)(F)F)c2)CC1` was tested, and the “activity change, negative = inhibition” value was -1.66%. With `Cc1ccc2nc3sc(C(=O)Nc4ccncc4)cc3cc2c1` the “activity change, negative = inhibition” value was -1.51%. For `NC(=O)C1CCN(c2nc(-c3ccccc3F)cs2)CC1`, the “activity change, negative = inhibition” value was -0.328%. With `CC(=O)Nc1sc2c(c1-c1ccccc1F)CCNC2` the “activity change, negative = inhibition” value was 1.4%. For `S=C(NCCCc1cnc[nH]1)NCCN(Cc1ccc(Cl)c(Cl)c1)c1ccc(Br)cn1`, the “activity change, negative = inhibition” value was -8.2%. For `C=CCNc1oc(-c2cccc(Cl)c2)nc1C#N`, the “activity change, negative = inhibition” value was -19.5%. In the case of `Cc1cc(C)nc(NC(=S)N2CCN(c3nsc4ccccc34)CC2)c1`, the “activity change, negative = inhibition” value is reported as -11.9%. With `O=C(O)c1cccc(-c2noc(-c3cccc(Cl)c3)n2)c1` the “activity change, negative = inhibition” value was -15.4%. With `CC(=O)Nc1sc2c(c1C(=O)c1ccccc1)CCN(C(C)C)C2` the “activity change, negative = inhibition” value was -13.9%. In the case of `N#Cc1nc(Nc2ccccc2)nc(NC2CCCC2)n1`, the “activity change, negative = inhibition” value is reported as -2.22%. `CC(=O)N1CCN(c2ccc(NCc3ccc(Br)o3)cc2)CC1` was tested, and the “activity change, negative = inhibition” value was -4.72%. In the case of `O=C(C1CCN(c2nc(-c3ccc(Br)cc3)cs2)CC1)N1CCOCC1`, the “activity change, negative = inhibition” value is reported as 4.07%. In the case of `Cc1c(Br)cc(F)c([S+](=O)([O-])N2CCN([S+](=O)([O-])c3ccc4c(c3)OCCO4)CC2)c1F`, the “activity change, negative = inhibition” value is reported as 5.41%. `CC(=O)Nc1ccccc1OC1=N[S+](=O)([O-])c2ccccc21` was tested, and the “activity change, negative = inhibition” value was 2.47%. For `COc1ccc(C(=O)Nc2ccc(-c3nc4ccccc4[nH]3)cc2)cc1OC`, the “activity change, negative = inhibition” value was -0.868%. `O=Cc1ccc(-c2ccc3ncnc(NCc4cccs4)c3c2)o1` was tested, and the “activity change, negative = inhibition” value was 4.7%. For `Cc1cc2c(s1)c1cnn(Cc3ccc(Cl)cc3)c(=O)c1n2C`, the “activity change, negative = inhibition” value was 38.3%. For `O=S(=O)(c1ccc(Br)cc1)N1CCN(S(=O)(=O)c2ccc3c(c2)OCCO3)CC1`, the “activity change, negative = inhibition” value was 5.25%. With `NC(=O)c1ccc(-c2noc(-c3cccc(Cl)c3)n2)cc1` the “activity change, negative = inhibition” value was 1.3%. In the case of `O=C(c1ccc2c(c1)ncn2-c1ccc(Cl)cc1)N1CCCCC1`, the “activity change, negative = inhibition” value is reported as -5.06%. For `O=C(NC1CCCc2c1cnn2CCO)c1ccccn1` (centres undefined), the “activity change, negative = inhibition” value was 1.06%. For `O=C1NC(=O)/C(=C/c2cccn2-c2ccc(P(O)O)cc2)N1`, the “activity change, negative = inhibition” value was -2.2%. For `COc1ccc(C2Nc3ccccc3C(=O)N2CCc2ccccc2)cc1COc1ccc(NC(C)=O)cc1` (centres undefined), the “activity change, negative = inhibition” value was 0.0291%. In the case of `N#Cc1ccc(-c2nc(NCc3ccc(-c4ccnc(C(F)(F)F)c4)cc3)c3ccccc3n2)cc1`, the “activity change, negative = inhibition” value is reported as 13.5%. With `O=C(OCC#CCSc1nnc(-c2cccc3ccccc23)o1)c1ccncc1` the “activity change, negative = inhibition” value was 0.615%. For `Cc1cccc(CNc2ccnc(-c3cc(C(F)(F)F)cc(C(F)(F)F)c3)n2)c1`, the “activity change, negative = inhibition” value was 3.85%. `Cc1cc(-c2nnc3n2CCCCC3)c(C)n1-c1ccncc1` was tested, and the “activity change, negative = inhibition” value was -1.22%. For `O=C1NC2=C(C(=O)CCC2)C(c2ccccc2Cl)N1` (centres undefined), the “activity change, negative = inhibition” value was 7.09%. `CN(C)[S+](=O)([O-])c1ccc(-c2ccc(=O)n(CC(=O)NCCc3ccccc3)n2)cc1` was tested, and the “activity change, negative = inhibition” value was 3.22%. In the case of `COc1ccc(-n2cnc3c(c2=N)C(c2cccc(OC)c2)c2c(ccc4ccccc24)O3)cc1` (centres undefined), the “activity change, negative = inhibition” value is reported as 5.41%. In the case of `COc1ccc(C2Nc3ccccc3C(=O)N2Cc2ccco2)cc1COc1c(C)cccc1C` (centres undefined), the “activity change, negative = inhibition” value is reported as 0.799%. In the case of `Oc1ccc(CCc2ccccc2)c2cccnc12`, the “activity change, negative = inhibition” value is reported as -7.25%. With `COc1ccccc1-c1csc2ncnc(Sc3nnnn3C)c12` the “activity change, negative = inhibition” value was -4.68%.
